The results in this text go back to PubChem BioAssay (EPA / NIEHS).

For orientation: AC50 means the concentration giving half of the maximal activity seen.

Inconclusive results are not listed. Active and inactive are the calls of the source. The calls were made as follows: active = hit-call score of the fitted dose curve at least 0.9, where 1 is the maximum; inconclusive = response in the unintended direction; inactive = score below 0.9.

Assay [1] deals with human Neurokinin, NK2 Receptor, TACR2 (gene 6865) (UniProt P21452). Kind of assay: NVS_GPCR_hNK2: NovaScreen (NVS) G Protein-Coupled Receptor Assay for human Neurokinin, NK2 Receptor (AID 2283278).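 Also: actives reduce bound radioligand signal relative to DMSO baseline.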 In short, it runs like this: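 Filter-based scintillation counting measured radioligand bound to receptor extracted from CHO cells, 4 hours after compound addition. Chemicals screened first at 25 uM in duplicate, with actives retested in concentration series relative to DMSO.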
human Neurokinin, NK2 Receptor, TACR2 (gene 6865), sequence (P21452 whole entry, looked up): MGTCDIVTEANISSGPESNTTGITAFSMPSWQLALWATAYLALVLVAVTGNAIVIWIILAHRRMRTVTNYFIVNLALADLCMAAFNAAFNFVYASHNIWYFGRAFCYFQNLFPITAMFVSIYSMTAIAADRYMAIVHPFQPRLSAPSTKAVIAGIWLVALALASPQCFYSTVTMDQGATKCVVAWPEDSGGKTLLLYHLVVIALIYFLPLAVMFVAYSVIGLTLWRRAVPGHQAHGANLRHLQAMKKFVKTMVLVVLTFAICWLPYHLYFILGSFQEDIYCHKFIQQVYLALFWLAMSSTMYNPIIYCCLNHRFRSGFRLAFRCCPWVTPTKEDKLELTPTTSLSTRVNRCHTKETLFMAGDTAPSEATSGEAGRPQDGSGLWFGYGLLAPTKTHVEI

In assay [2] the target is rat Serotonin, 5-Hydroxytryptamine Receptor 1 (5HT1), Non-Selective Binding, Htr1a (gene 24473) (UniProt P19327). Kind of assay: NVS_GPCR_r5HT1_NonSelective: NovaScreen (NVS) G Protein-Coupled Receptor Assay for rat Serotonin, 5-Hydroxytryptamine Receptor 1 (5HT1), Non-Selective Binding (AID 2283286). Summed up: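 Binding of a radioligand to rat cortex membranes is read by filtration and scintillation counting after 1 h. Compounds were screened at 25 uM in duplicate. Actives were then titrated to a top of 50 uM. DMSO is the baseline.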
rat Serotonin, 5-Hydroxytryptamine Receptor 1 (5HT1), Non-Selective Binding, Htr1a (gene 24473), sequence (P19327 whole entry, looked up): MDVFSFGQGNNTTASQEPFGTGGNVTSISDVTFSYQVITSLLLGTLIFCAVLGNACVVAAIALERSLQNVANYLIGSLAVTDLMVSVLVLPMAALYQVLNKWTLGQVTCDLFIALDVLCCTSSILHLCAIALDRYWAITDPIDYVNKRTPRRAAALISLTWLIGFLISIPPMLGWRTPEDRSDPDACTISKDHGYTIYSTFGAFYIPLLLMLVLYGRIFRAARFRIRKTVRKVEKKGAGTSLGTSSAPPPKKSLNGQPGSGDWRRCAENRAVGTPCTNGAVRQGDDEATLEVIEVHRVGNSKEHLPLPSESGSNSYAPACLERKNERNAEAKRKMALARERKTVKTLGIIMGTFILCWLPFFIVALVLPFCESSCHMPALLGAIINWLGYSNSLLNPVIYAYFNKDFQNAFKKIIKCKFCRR

Assay [3] concerns the target rat Adrenergic, Alpha 1, Non-selective Receptor (Adra1), Adra1a (gene 29412) (UniProt P43140). Kind of assay: NVS_GPCR_rAdra1_NonSelective: NovaScreen (NVS) G Protein-Coupled Receptor Assay for rat Adrenergic, Alpha 1, Non-selective Receptor (Adra1) (AID 2283289). In short, it runs like this:
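Chemicals first screened in duplicate at 25 uM, then actives tested in concentration series up to 50 uM. Binding measured as displacement of radioligand from rat forebrain membrane receptors, 1 h, filtration with scintillation readout; DMSO baseline.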

Assay [4] concerns the target Muscarinic acetylcholine receptor M3 (Homo sapiens) (UniProt P20309). In words: NVS_GPCR_hM3: NovaScreen (NVS) G Protein-Coupled Receptor Assay for human Muscarinic, M3 Receptor (AID 2283272). In short, it runs like this:
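Radioligand displacement binding on human M3 receptor in CHO-derived membranes, 1 h incubation, filter-based scintillation counting. Primary screen in duplicate at 25 uM; actives followed up in concentration series; loss of signal versus DMSO.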

Assay [5] deals with Muscarinic acetylcholine receptor M2 (Homo sapiens) (UniProt P08172). In words: NVS_GPCR_hM2: NovaScreen (NVS) G Protein-Coupled Receptor Assay for human Muscarinic, M2 Receptor (AID 2283273). Summed up:
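Filter-based radiodetection read bound radioligand 1 h after dosing CHO-derived membrane protein. Single-concentration duplicates (25 uM) first, then concentration-response for actives; signal loss versus DMSO scored.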

In assay [6] the target is human Muscarinic, M4 Receptor, CHRM4 (gene 1132) (UniProt P08173). Kind of assay: NVS_GPCR_hM4: NovaScreen (NVS) G Protein-Coupled Receptor Assay for human Muscarinic, M4 Receptor (AID 2283274). Summed up:
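Filter-based scintillation counting of radioligand bound to CHO-expressed human M4 preparations after 1 h; loss of signal fitted versus DMSO. Initial duplicate testing at 25 uM, concentration-response follow-up for actives.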

Assay [7] concerns the target Muscarinic acetylcholine receptor M5 (Homo sapiens) (UniProt P08912). Kind of assay: NVS_GPCR_hM5: NovaScreen (NVS) G Protein-Coupled Receptor Assay for human Muscarinic, M5 Receptor (AID 2283275). Summed up: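 Chemicals passing a primary duplicate screen at 25 uM were run as singleton concentration series, maximum 50 uM. Displacement of a specific radioligand from CHO-extracted receptor was read by filter scintillation after 1 h, relative to DMSO.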

In assay [8] the target is Neuropeptide Y receptor type 2 (Homo sapiens) (UniProt P49146). Kind of assay: NVS_GPCR_hNPY2: NovaScreen (NVS) G Protein-Coupled Receptor Assay for human Neuropeptide Receptor Y2 (NPY2) (AID 2283277). Summed up: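 Chemicals were first tested in duplicate at 25 uM, then actives in singleton concentration series to 50 uM. Tracer binding to SK-N-MC-derived protein measured cell-free after 1 h via filter scintillation; signal loss relative to DMSO.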
Neuropeptide Y receptor type 2 (Homo sapiens), sequence (P49146 whole entry, looked up): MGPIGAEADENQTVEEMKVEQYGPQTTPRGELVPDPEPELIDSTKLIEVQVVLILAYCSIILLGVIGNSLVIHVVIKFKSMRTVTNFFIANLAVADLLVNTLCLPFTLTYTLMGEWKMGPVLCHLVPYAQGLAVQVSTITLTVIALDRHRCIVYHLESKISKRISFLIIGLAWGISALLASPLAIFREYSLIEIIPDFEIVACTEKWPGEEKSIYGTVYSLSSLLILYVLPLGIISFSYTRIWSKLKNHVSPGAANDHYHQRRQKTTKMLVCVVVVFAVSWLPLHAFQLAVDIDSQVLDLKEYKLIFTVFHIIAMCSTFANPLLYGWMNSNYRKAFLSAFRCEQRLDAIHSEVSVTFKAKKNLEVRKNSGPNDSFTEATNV

In assay [9] the target is human Opioid Receptor Delta 1 (Opiate D1), OPRD1 (gene 4985) (UniProt P41143). In words: NVS_GPCR_hOpiate_D1: NovaScreen (NVS) G Protein-Coupled Receptor Assay for human Opioid Receptor Delta 1 (Opiate D1) (AID 2283280). In short, it runs like this: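 Membrane preparations from CHO cells bearing the human receptor were incubated 1 h with test chemical, and bound radioligand was counted after filtration. Actives from 25 uM duplicate screening were retested in concentration-response.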
human Opioid Receptor Delta 1 (Opiate D1), OPRD1 (gene 4985), sequence (P41143 whole entry, looked up): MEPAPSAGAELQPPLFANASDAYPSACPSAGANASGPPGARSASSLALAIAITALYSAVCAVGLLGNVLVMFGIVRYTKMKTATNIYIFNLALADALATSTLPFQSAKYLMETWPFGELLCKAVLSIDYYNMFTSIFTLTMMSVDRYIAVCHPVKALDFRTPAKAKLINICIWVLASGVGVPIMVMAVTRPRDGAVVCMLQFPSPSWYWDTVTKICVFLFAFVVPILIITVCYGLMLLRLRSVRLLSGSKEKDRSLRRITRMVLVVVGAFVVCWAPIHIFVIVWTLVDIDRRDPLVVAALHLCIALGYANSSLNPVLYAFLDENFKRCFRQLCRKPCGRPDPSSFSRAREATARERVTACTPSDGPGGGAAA

The target of assay [10] is mouse Cholecystokinin, CCK1 Receptor (CCKA), Cckar (gene 12425) (UniProt O08786). In words: NVS_GPCR_mCCKAPeripheral: NovaScreen (NVS) G Protein-Coupled Receptor Assay for mouse Cholecystokinin, CCK1 Receptor (CCKA) (AID 2283285). In short, it runs like this: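 Chemicals were first screened in duplicate at 25 uM, with those meeting threshold (e.g., 30% inhibition) retested in singleton concentration series to 50 uM maximum. Binding of radioligand to mouse pancreatic membranes was read after 2 h by filtration and scintillation counting.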
mouse Cholecystokinin, CCK1 Receptor (CCKA), Cckar (gene 12425), sequence (O08786 whole entry, looked up): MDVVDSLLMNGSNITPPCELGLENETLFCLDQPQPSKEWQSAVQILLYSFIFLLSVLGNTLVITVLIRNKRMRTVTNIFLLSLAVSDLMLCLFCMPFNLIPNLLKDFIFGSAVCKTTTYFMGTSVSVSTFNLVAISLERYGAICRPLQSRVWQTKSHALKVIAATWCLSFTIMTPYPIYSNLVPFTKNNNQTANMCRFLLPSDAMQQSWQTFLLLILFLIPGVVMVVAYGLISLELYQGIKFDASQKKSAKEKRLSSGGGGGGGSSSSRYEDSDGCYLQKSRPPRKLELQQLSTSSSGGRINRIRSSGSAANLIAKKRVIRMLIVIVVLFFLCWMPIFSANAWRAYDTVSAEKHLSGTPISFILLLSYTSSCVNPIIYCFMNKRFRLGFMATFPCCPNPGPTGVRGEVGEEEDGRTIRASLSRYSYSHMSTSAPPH

Assay [11] concerns rabbit Platelet Activating Factor Receptor (PAF), gene 100354046. In words: NVS_GPCR_rabPAF: NovaScreen (NVS) G Protein-Coupled Receptor Assay for rabbit Platelet Activating Factor Receptor (PAF) (AID 2283287). Summed up: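 Rabbit platelet membrane preparation; radioligand displacement read by filter-based scintillation counting 1 h after dosing, loss of signal versus DMSO. Primary screen in duplicate at 25 uM, actives followed up in concentration series.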

Assay [12] deals with human Opioid Receptor Mu (Opiate Mu), OPRM1 (gene 4988) (UniProt P35372). In words: NVS_GPCR_hOpiate_mu: NovaScreen (NVS) G Protein-Coupled Receptor Assay for human Opioid Receptor Mu (Opiate Mu) (AID 2283290).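 Also: hits lower bound tracer signal versus DMSO meaning displacement of the ligand.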 In short, it runs like this: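 CHO-derived receptor protein, cell-free; radioligand displacement, filtration + scintillation counting, read at 2.5 h. DMSO = negative control/baseline. Primary: 25 uM single conc, duplicate; secondary: concentration series.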
human Opioid Receptor Mu (Opiate Mu), OPRM1 (gene 4988), sequence (P35372 whole entry, looked up): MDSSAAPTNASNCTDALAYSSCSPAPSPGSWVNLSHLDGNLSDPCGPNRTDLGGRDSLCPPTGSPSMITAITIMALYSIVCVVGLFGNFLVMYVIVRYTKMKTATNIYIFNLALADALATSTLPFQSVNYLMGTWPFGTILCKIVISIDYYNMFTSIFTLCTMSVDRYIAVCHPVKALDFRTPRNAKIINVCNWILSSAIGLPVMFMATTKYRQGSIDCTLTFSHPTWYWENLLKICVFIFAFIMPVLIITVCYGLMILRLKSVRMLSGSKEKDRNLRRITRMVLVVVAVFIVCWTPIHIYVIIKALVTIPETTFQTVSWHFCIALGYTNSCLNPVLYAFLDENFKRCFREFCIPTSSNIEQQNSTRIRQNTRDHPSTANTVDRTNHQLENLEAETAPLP

In assay [13] the target is guinea pig Serotonin, 5-Hydroxytryptamine Receptor 4 (5HT4), HTR4 (gene 100135548) (UniProt O70528). Kind of assay: NVS_GPCR_g5HT4: NovaScreen (NVS) G Protein-Coupled Receptor Assay for guinea pig Serotonin, 5-Hydroxytryptamine Receptor 4 (5HT4) (AID 2283294). In short, it runs like this: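 Compounds first screened in duplicate at 25 uM, actives followed up in concentration series. Binding measured as displacement of specific radioligand from guinea pig striatal membranes, 1 h, filter-based scintillation read-out versus DMSO baseline.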
guinea pig Serotonin, 5-Hydroxytryptamine Receptor 4 (5HT4), HTR4 (gene 100135548), sequence (O70528 whole entry, looked up): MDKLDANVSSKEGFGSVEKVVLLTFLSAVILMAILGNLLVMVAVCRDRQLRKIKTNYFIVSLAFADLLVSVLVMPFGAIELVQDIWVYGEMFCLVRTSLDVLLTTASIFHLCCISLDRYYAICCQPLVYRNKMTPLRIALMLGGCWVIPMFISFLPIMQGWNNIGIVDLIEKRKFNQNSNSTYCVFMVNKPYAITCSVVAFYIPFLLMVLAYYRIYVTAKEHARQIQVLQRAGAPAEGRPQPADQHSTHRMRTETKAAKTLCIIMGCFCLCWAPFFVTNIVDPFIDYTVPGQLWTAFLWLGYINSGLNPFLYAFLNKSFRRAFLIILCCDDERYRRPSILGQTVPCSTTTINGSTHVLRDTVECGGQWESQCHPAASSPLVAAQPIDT

In assay [14] the target is human Neuropeptide Receptor Y1 (NPY1), NPY1R (gene 4886) (UniProt P25929). In words: NVS_GPCR_hNPY1: NovaScreen (NVS) G Protein-Coupled Receptor Assay for human Neuropeptide Receptor Y1 (NPY1) (AID 2283276). Summed up: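 Displacement of specific radioligand from NPY1 receptor of SK-N-MC origin, read by filtration and scintillation after 1 h. Compounds first tested at 25 uM in duplicate, then actives in concentration series; signal loss relative to DMSO.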

Assay [15] addresses human Thromboxane A2 Receptor (TXA2), TBXA2R (gene 6915) (UniProt P21731). In words: NVS_GPCR_hTXA2: NovaScreen (NVS) G Protein-Coupled Receptor Assay for human Thromboxane A2 Receptor (TXA2) (AID 2283282).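 Also: actives reduce bound radioligand signal relative to DMSO baseline.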 In short, it runs like this:
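Screening ran at 25 uM in duplicate, with concentration series for confirmed actives. Each test measures radioligand binding to human platelet protein after 1 h, cell-free, using filter-based scintillation detection of signal loss relative to DMSO.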

The target of assay [16] is human Orphanin, Opioid Related Nociceptin Receptor 1 (ORL1), OPRL1 (gene 4987) (UniProt P41146). Kind of assay: NVS_GPCR_hORL1: NovaScreen (NVS) G Protein-Coupled Receptor Assay for human Orphanin, Opioid Related Nociceptin Receptor 1 (ORL1) (AID 2283283). Summed up:
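Cell-free binding using HEK293-derived receptor protein: radioligand displacement measured by filter scintillation 1 hour after dosing. Primary testing at 25 uM in duplicate, followed by singleton concentration series up to 50 uM; DMSO served as negative control.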

For assay [17], the target named is mouse Cholecystokinin, CCK2 Receptor (CCKB), Cckbr (gene 12426) (UniProt P56481). Kind of assay: NVS_GPCR_mCKKBCentral: NovaScreen (NVS) G Protein-Coupled Receptor Assay for mouse Cholecystokinin, CCK2 Receptor (CCKB) (AID 2283293). In short, it runs like this:
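Mouse forebrain membrane preparation incubated 2 h with chemical and radioligand; bound radioactivity counted after filtration. Single-concentration duplicate screen at 25 uM, then concentration series to 50 uM max for hits, DMSO as baseline.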

In assay [18] the target is guinea pig Bradykinin Receptor B2 (BK2), BDKRB2 (gene 100135486) (UniProt O70526). In words: NVS_GPCR_gBK2: NovaScreen (NVS) G Protein-Coupled Receptor Assay for guinea pig Bradykinin Receptor B2 (BK2) (AID 2283292). In short, it runs like this:
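Guinea pig ileum membrane preparation incubated 1 h with radioligand and test chemical; bound counts measured after filtration. Primary duplicate screening at 25 uM, then singleton concentration series with a 50 uM top dose; DMSO as baseline.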

Muscarinic acetylcholine receptor M3 (Homo sapiens), sequence (P20309 whole entry, looked up): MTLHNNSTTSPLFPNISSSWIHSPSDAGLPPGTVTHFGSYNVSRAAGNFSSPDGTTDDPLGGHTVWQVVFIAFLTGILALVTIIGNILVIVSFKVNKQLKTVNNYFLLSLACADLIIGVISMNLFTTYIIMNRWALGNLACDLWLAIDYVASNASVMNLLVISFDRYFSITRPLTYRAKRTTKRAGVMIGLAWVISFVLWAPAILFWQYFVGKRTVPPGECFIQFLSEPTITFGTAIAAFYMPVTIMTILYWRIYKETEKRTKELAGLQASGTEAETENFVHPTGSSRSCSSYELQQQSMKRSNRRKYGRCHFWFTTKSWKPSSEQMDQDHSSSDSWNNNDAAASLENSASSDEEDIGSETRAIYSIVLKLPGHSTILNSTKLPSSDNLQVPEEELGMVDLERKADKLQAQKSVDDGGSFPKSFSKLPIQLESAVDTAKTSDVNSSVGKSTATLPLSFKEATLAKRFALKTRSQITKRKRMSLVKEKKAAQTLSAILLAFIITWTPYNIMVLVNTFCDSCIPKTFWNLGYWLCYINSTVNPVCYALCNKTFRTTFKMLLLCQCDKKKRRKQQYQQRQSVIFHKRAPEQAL
Muscarinic acetylcholine receptor M5 (Homo sapiens), sequence (P08912 whole entry, looked up): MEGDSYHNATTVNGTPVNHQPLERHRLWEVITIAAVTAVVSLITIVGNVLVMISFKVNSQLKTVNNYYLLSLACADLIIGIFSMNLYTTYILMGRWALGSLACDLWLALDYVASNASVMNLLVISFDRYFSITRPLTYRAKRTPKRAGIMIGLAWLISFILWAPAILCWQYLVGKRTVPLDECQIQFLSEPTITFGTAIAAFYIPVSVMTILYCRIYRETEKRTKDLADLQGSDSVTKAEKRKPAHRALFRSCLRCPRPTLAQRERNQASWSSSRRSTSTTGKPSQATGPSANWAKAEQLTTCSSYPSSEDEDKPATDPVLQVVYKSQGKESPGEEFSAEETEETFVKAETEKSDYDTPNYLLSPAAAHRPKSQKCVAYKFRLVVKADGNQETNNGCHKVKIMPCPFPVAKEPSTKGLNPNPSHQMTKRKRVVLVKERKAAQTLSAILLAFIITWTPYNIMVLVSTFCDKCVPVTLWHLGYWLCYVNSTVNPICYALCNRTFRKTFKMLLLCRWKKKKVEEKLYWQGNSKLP
human Muscarinic, M4 Receptor, CHRM4 (gene 1132), sequence (P08173 whole entry, looked up): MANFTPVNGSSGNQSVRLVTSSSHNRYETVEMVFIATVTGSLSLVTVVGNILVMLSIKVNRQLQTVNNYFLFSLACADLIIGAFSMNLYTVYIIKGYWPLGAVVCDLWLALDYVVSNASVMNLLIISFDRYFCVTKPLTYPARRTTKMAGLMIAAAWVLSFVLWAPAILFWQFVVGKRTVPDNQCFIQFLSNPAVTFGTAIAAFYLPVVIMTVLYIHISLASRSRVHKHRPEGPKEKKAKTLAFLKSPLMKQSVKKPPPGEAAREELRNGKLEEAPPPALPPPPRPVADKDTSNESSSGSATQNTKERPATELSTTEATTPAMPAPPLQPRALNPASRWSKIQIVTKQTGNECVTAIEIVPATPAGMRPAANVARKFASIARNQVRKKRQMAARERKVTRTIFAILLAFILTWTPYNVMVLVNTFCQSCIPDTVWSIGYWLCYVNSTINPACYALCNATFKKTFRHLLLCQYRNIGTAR
human Thromboxane A2 Receptor (TXA2), TBXA2R (gene 6915), sequence (P21731 whole entry, looked up): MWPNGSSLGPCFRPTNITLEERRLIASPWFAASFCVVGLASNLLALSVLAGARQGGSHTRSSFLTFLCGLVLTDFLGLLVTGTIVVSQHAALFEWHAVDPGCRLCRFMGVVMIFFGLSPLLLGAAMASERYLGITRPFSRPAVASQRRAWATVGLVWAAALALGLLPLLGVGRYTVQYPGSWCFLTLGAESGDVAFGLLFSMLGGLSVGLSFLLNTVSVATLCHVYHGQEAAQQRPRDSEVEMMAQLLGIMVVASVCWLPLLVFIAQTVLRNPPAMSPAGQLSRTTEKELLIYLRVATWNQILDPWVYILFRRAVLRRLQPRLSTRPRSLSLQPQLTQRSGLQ

Turning to `CCCOC(=O)c1cc(O)c(O)c(O)c1`, the result in [1] was inactive.

Consider `CC1=CC(=O)/C(=C(/C)O)C(=O)O1`, for which, in assay [2], the compound was called inactive.

Regarding `O=c1c(-c2ccc(O)cc2)coc2cc(O)cc(O)c12`, in assay [3], the compound was called inactive.

`NCc1cccc(C2CCN(C(=O)c3ccc(C#Cc4ccccc4F)o3)CC2)c1`: the AC50 in assay [4] was 0.929 µM (active); in [5], 0.923 µM (active); in assay [6], 0.882 µM (active); in assay [7] it was 4.14 µM (active); in assay [8] it was 2.33 µM (active); in assay [1] it was 2.9 µM (active). The AC50 is 10.2 µM (active) in assay [9]; 13.6 µM (active) in assay [10]; 4.96 µM (active) in assay [2]; 9.21 µM (active) in assay [11]; 21.5 µM (active) in assay [3]; 2.56 µM (active) in assay [12]. Further, the AC50 in assay [13] was 17.6 µM (active).

Regarding `CCN(CC)C(=O)c1cc(S(=O)(=O)Cc2ccccc2)c(N2CCC(c3ccccc3)CC2)cc1N(CC)CCN(C)C`, the AC50 in assay [4] is 7.89 µM (active); in [6] it was 9.84 µM (active); in [7], 6.24 µM (active); in assay [14] it was 14.6 µM (active); in assay [1] it was 4.95 µM (active); in [9], 14.2 µM (active). In addition, the AC50 in [11] is 10.2 µM (active); in [12], 10.3 µM (active). In assay [15], the result was inactive.

With `CC(C)(C)c1csc(-c2cc3cc(OCc4ccccc4CC(=O)O)ccc3o2)n1`, the outcome in [9] and in [10] was inactive.

In the case of `O=C(O)Cn1c(=O)n(Cc2ccc(Br)cc2F)c(=O)c2ccc(Cl)cc21`, the compound was called inactive in assay [8].

As to `O=c1[nH]sc2ccccc12`, the AC50 in assay [14] was 4.62 µM (active); in assay [1] it was 0.38 µM (active); in assay [16] it was 3.2 µM (active); in assay [2] it was 40.4 µM (active); in assay [13], 33.7 µM (active). Also, the compound was classed as inactive in assay [12].

`O=C(O)c1ccccc1-n1cc(C(=O)O)c(=O)c2cc(Nc3c(F)cc(F)cc3Cl)c(Cl)cc21`: the compound was called inactive in [17].

With `O=C1O[C@H]([C@@H](O)CO)C(O)=C1O`, in [15], the AC50 was 8.76 µM (active).

Regarding `CN(C)C(=O)C1(N2CCCCC2)CCN(CC[C@@]2(c3ccc(Cl)c(Cl)c3)CN(C(=O)c3ccccc3)CCO2)CC1`, the AC50 in assay [4] is 9.78 µM (active); in assay [5], 6.82 µM (active); in assay [6], 6.99 µM (active); in assay [7], 6.44 µM (active); in assay [8] it was 8.65 µM (active); in [9], 10.3 µM (active). Besides, the AC50 is 4.88 µM (active) in assay [16]; 3.99 µM (active) in [10]; 1.41 µM (active) in [12]; 14 µM (active) in assay [18]; 23.6 µM (active) in [13]. In addition, the call in assay [1] and in assay [2] was inactive.
